From PubChem BioAssay come the findings set out here.

For the assay, the target named is NADPH oxidase 5 (Homo sapiens) (UniProt Q96PH1). The assay is described as follows: compounds shifting NOX5 Amplex Red fluorescence – cell-based, HEK293-NOX5, NOX inhibitor project, primary screen (AID 1161). The following applies: HEK293-NOX5, ionomycin, 45 min, higher = more signal.
Sequence of NADPH oxidase 5 (Homo sapiens) (Q96PH1 whole entry, looked up): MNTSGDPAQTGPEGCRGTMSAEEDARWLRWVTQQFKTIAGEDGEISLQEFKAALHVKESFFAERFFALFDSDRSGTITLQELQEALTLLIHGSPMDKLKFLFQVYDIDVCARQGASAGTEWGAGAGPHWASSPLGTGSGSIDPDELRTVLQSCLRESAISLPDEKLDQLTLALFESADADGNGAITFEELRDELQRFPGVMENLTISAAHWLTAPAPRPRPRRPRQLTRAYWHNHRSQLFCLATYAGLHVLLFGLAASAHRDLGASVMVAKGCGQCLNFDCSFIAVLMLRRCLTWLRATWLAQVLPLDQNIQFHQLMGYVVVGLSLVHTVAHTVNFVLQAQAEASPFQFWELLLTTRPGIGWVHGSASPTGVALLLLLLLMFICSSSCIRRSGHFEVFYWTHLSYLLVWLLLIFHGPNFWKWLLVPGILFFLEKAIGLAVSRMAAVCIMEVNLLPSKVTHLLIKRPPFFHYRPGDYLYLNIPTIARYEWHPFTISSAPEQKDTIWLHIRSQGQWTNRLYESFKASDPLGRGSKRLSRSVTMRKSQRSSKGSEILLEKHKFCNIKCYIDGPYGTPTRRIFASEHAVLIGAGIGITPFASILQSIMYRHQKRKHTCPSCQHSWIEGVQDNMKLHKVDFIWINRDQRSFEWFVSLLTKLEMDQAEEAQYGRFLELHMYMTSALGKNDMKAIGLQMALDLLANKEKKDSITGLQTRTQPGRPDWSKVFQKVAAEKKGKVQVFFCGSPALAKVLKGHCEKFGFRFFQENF
Take `CCOC(=O)CCN1C(=O)[C@H]2[C@H]3[C@H](O)[C@H](O)CC(=NOCC=C(C)CCC=C(C)C)[C@H]3CC[C@H]2C1=O`: the z-score was 0.546.

For `CCOC(=O)[C@H](Cc1ccccc1)NC(=O)CCC1CC(OC(=O)NCc2cccc3ccccc23)CC2(CCCC(COC(=O)NCCOc3ccccc3)O2)O1` (stereo partly specified), the z-score was determined as 1.06.

Consider `CCOC(=O)[C@H](CC(C)C)NC(=O)CCC1CC(OC(=O)NCCc2ccc(F)cc2)CC2(CCCC(COC(=O)NCCCN3CCCC3=O)O2)O1` (stereo partly specified), for which the z-score turned out to be 0.802.

Take `CC(=O)OC[C@H]1O[C@H](CC=NOC(C)CN2CCCCc3nc(C)c(C)cc32)C=C[C@@H]1OC(C)=O` (stereo partly specified): the z-score was -1.24.

As to `C#CCCCON=C1[C@H]2CCn3c(=O)n([C@@H](CC)c4ccccc4)c(=O)n3[C@H]2[C@H](O)[C@@H]2O[C@H]12`, the z-score was found to be 1.12.

Regarding `CO[C@H]1C[C@@H]2C[C@H](O)CC(CC(=O)O[C@@H](C=CCC(C)C)C[C@@H]3CC[C@H](C)[C@@H](C1)O3)O2`, the z-score is 1.2.

`C=CC[C@@H]1C=C[C@H](ON=C[C@@H](NS(=O)(=O)c2ccc(C)cc2)[C@H](C)C=CCC(=O)OC)[C@@H](CO)O1`: the z-score is -0.286.

In the case of `CO[C@H]1COC(=O)CCC[C@H](C)[C@@H](OC)COC(=O)CC=C[C@@H]1C`, the z-score amounted to 0.344.

For `O=C(NN=C1C[C@@H](O)[C@@H](O)[C@@H]2[C@@H]3C(=O)N(Cc4ccccc4)C(=O)[C@@H]3CC[C@H]12)OCc1ccccc1`, the z-score was -0.0528.

With `CCOC(=O)[C@H](CC(C)C)NC(=O)CCC1CC(OC(=O)NCCc2ccc(F)cc2)CC2(CCCC(COC(=O)NCc3cccc4ccccc34)O2)O1` (stereo partly specified), the z-score is -0.0307.

`CCN1C(=O)[C@H]2[C@H]3[C@H](O)[C@H](O)CC(=NOCC(C)C)[C@H]3CC[C@H]2C1=O`: the z-score is -0.231.

As for `COC(OC)[C@@H](C)[C@H](OC)[C@@H](C)[C@H](OC)c1ccccc1`, the z-score is 0.577.

Consider `COC(=O)[C@H](C)NC(=O)CCC1CC(OC(=O)NCc2ccc3c(c2)OCO3)CC2(CCCC(COC(=O)NCc3ccccc3)O2)O1` (stereo partly specified), for which the z-score was determined as 0.654.

On to `CO[C@@H](C1CCCCC1)[C@@H](C)[C@H](OCc1cccc(Br)c1)[C@@H](C)CO`, for which the z-score was -2.45.

For the compound `CC(C)CON=C1[C@H]2CCn3c(=O)n(C)c(=O)n3[C@H]2[C@H](O)[C@@H]2O[C@H]12`, the z-score was -0.0469.

For the compound `C[C@]12CCC3c4ccc(OCC5CO5)cc4CCC3C1CC[C@@H]2O` (stereo partly specified), the z-score is -1.74.

Consider `CO[C@@H]1C=CCC(=O)N[C@@H](C)C(=O)OC[C@@H](OC)[C@H](C)C=CCC(=O)OC[C@H]1C`, for which the z-score was -0.367.

In the case of `OC[C@H]1O[C@H](C#Cc2ccccc2)C=C[C@@H]1O`, the z-score came out at 1.33.

`CC(C)[C@@H](OCc1ccccc1)[C@H](C)C=NO[C@H](C)c1cn([C@@H]2COC[C@H]2O)nn1`: the z-score is 0.704.

On to `CN1CCc2nc(-c3ccccc3)c(-c3ccccc3)cc2C1`, for which the z-score is -0.409.

Turning to `O=C1[C@H]2[C@H]3[C@H](O)[C@H](O)CC(=NOC[C@@H](O)COCc4ccco4)[C@@H]3CC[C@H]2C(=O)N1Cc1ccc2c(c1)OCO2`, the z-score was 0.351.

With `CCOC(=O)[C@H](CC(C)C)NC(=O)CCC1CC(OC(=O)NCc2ccc3c(c2)OCO3)CC2(CCCC(COC(=O)NCCc3ccccc3OC)O2)O1` (stereo partly specified), the z-score was found to be 1.24.

In the case of `C[C@@H]1CC[C@H]2C(=O)OC(CN3C(=O)c4ccccc4C3=O)CN2[C@H]1c1ccc(Br)cc1` (stereo partly specified), the z-score was -0.055.

In the case of `O=C1C=C[C@@H](O)[C@@H]2[C@@H]3C(=O)N(Cc4ccc5c(c4)OCO5)C(=O)[C@@H]3CC[C@@H]12`, the z-score was -0.372.

As for `COC(=O)[C@H](C)NC(=O)CCC1CC(OC(=O)NCc2cccc3ccccc23)CC2(CCCC(COC(=O)NCCCN3CCCC3=O)O2)O1` (stereo partly specified), the z-score was -0.075.

Regarding `CO[C@@H]1COC(=O)[C@H](COCc2ccccc2)NC(=O)CC=C[C@@H](C)[C@H](OC)COC(=O)[C@@H](C)NC(=O)CC=C[C@H]1C`, the z-score is 0.436.

For the compound `CON=C(C)CCN1CCCCc2nc(C)c(C)cc21`, the z-score was -0.836.

In the case of `C#CCCCON=C1[C@H]2CCn3c(=O)n(Cc4cc5c(cc4Cl)OCO5)c(=O)n3[C@H]2[C@H](O)[C@@H]2O[C@H]12`, the z-score is -0.275.

With `C[C@H]1CC[C@H]2C(=O)N[C@H](Cc3ccccc3)C(=O)N2[C@@H]1c1ccccc1`, the z-score was -0.119.

As for `CC(CCN1CCc2nc(-c3ccccc3)c(-c3ccccc3)cc2C1)=NO[C@H](C)c1cn([C@H](CO)Cc2ccccc2)nn1`, the z-score was -1.75.

Take `C#CCCCON=C1C[C@@H](O)[C@@H](O)[C@@H]2[C@@H]3C(=O)N(C[C@@H]4CCCO4)C(=O)[C@@H]3CC[C@@H]12`: the z-score is -0.0863.
